PMC4552634, “A New Set of Chemical Starting Points with Plasmodium falciparum Transmission-Blocking Potential for Antimalarial Drug Discovery” (PLoS ONE, 2015)
Hit rate of the full screen: of about 13,000 compounds, about 3,200 (25%) showed an effect of 50% or more. Some of the results follow.

test system: P. falciparum stage V gametocytes; parameters: BacTiter-Glo ATP luminescence viability of purified stage V gametocytes in 384-well plates, per cent inhibition versus DMSO; conditions: 48 h, 5 µM; inhibitor

Row | Structure (SMILES) | % Inhibition [%]
1 | O=C(Nc1ccc2c(c1)CCN2C1CCN(Cc2ccc(C(F)(F)F)cc2F)C1)c1ccco1 (stereo not shown) [TCMDC-135070] | -51.15
2 | CC(=NO)C1=C(O)C(c2ccccc2)N(c2ccccc2)C1=O (stereo not shown) [TCMDC-131673] | 13.72
3 | CN(C)CCCNCc1ccc(-c2ccc(CNCCc3ccccc3)cc2)cc1 [TCMDC-141456] | 100.3
4 | Cc1cccc(Nc2nc(N)c3ccccc3n2)c1.Cl [TCMDC-123639] | -2.53
5 | FC(F)(F)c1ccc2[nH]c(-c3ccc(-c4cccc(CNCc5cnn(-c6ccccc6)n5)c4)cc3)nc2c1.O=C(O)C(F)(F)F [TCMDC-132971] | -20.04
6 | CC(C)C[C@H](NC(=O)c1ccc(F)cc1)C(=O)N[C@H](/C=N/NC(=O)c1ccccc1)CCc1ccccc1 [TCMDC-135680] | -1.54
7 | NC1CCN(CCc2ccc(NS(=O)(=O)c3ccc(-c4ccccc4)cc3)cc2)CC1 [TCMDC-134085] | 111.6
8 | COc1cccc(-c2cnc(N)c(-c3nc4ccc(C(F)(F)F)cc4[nH]3)c2)c1 [TCMDC-138790] | 13.24
9 | Cc1ccc(Nc2nccc(NCC(O)c3cccc(F)c3)n2)cc1 (stereo not shown) [TCMDC-136572] | -5.913
10 | COc1ccc(NC(=O)Nc2ccc(-c3ccccc3)cc2Cl)cc1N1CCN(C)CC1 [TCMDC-139137] | -40.38
11 | Cc1ccc(C(CC(=O)Nc2nccs2)c2ccc(OC(C)C)cc2)cc1 (stereo not shown) [TCMDC-124467] | 72.01
12 | CC1CC(C)CN(S(=O)(=O)c2cc(C(=O)Nc3cccc([N+](=O)[O-])c3)ccc2Br)C1 (stereo not shown) [TCMDC-124626] | -10.68
13 | COc1cc(NC2=C(c3ccccc3)C(=O)c3ccccc32)ccn1 [TCMDC-135283] | 73.83
14 | COc1cc(Nc2nccc(N3CCC(NC(=O)Nc4cc(C)ccc4C)C3)n2)cc(OC)c1OC (stereo not shown) [TCMDC-133626] | -44.43
15 | Cc1c(S(=O)(=O)Nc2ccc3nccc(N4CC(C)NC(C)C4)c3c2)sc2ccc(Cl)cc12 (stereo not shown) [TCMDC-139464] | 2.238
16 | Fc1ccc(CNc2nc(-c3ccc(F)c(C(F)(F)F)c3)n(-c3cccc(C(F)(F)F)c3)n2)cc1 [TCMDC-133543] | -1.205
17 | CC(C)[C@@H](C(=O)NCc1cccc(C(F)(F)F)c1)N1C(=O)CCC1C(=O)Nc1ccc([N+](=O)[O-])cc1 (stereo partly shown) [TCMDC-141408] | -12.94
18 | CN1CCCN(Cc2cccc(-c3cccc(NC(=O)c4cccc(C#N)c4)c3)c2)CC1 [TCMDC-132661] | 20.56
19 | COc1cc(C)c(NC(=O)c2cccc3c(=O)c(C)c(-c4ccccc4)oc23)cc1OC [TCMDC-125261] | -26.52
20 | CCCCCn1c(Sc2ccc(C#N)c([N+](=O)[O-])c2)nnc1-c1ccccc1 [TCMDC-135606] | 38.34
21 | Cc1nnc2c(NC(=O)NC(C)C)cc3cc(-c4ccc(CN5CCCCC5)cc4)ccc3n12 [TCMDC-136738] | 50.46
22 | CN(C)CCNC(=O)N1CCCN(c2ncnc3cc(-c4ccccc4)sc23)CC1 [TCMDC-134389] | -9.14
23 | Cc1[nH]c(C)c(Cc2ccc(Oc3ccc(OC(F)(F)F)cc3)cc2)c(=O)c1Br [TCMDC-134530] | -23.78
24 | COc1ccc(N2CCN(CCCOc3ccc(NC(=O)c4cc(Cl)cc(Cl)c4)cc3)CC2)c(OC)c1 [TCMDC-138225] | -23.18
25 | O=C(Nc1ccc(C(=O)N2CCN(CCN3CCN(c4cccc(C(F)(F)F)c4)CC3)CC2)cc1)c1ccc(OC(F)(F)F)cc1 [TCMDC-138147] | -46.71

Row | Structure (SMILES) | % Inhibition [%]
26 | O=C(NCCN1CCCCC1)c1ccc(CNC(=O)c2ccc(O)c(-c3ccc(Cl)c(Cl)c3)c2)cc1 [TCMDC-140860] | -11.08
27 | NC1=NC2(CCCCC2)N(OCCCCCCc2ccccc2)C(N)=N1 [TCMDC-131605] | 26.32
28 | COc1cc(Nc2nccc(N3CCC(NC(=O)Nc4ccc5c(c4)OCO5)C3)n2)cc(OC)c1OC (stereo not drawn) [TCMDC-133629] | -90.76
29 | COc1cc(CC(C)NCC(O)c2cccc(C(F)(F)F)c2)ccc1OCc1ccccc1 (stereo not shown) [TCMDC-131479] | 14.56
30 | N#Cc1cccc(C(=O)Nc2cccc(-c3ccc(C(=O)Nc4cccnc4)cc3)c2)c1 [TCMDC-133695] | -12.11
31 | CC(=O)c1ccc(N2CCN(C(=O)Nc3ccc(Cl)cc3)CC2)cc1 [TCMDC-125821] | -3.219
32 | CC(C)(C)Nc1cc(C(=O)N[C@@H](Cc2ccccc2)[C@H](O)CNC2CCOCC2)cc(N2CCCCS2(=O)=O)c1 [TCMDC-135686] | 8.531
33 | Cc1ccc(CCOCCCCCNCC(O)c2cc(Cl)c(N)c(Cl)c2)cc1 (stereo not shown) [TCMDC-132077] | 0.6115
34 | CC(C)COc1ccc(Cl)cc1Cc1ccc(-c2nc3ccc(Br)cc3[nH]2)o1 [TCMDC-136705] | 53.1
35 | O=C(c1ccc(O)c(-c2cc(Cl)cc(Cl)c2)c1)N1CCCC1 [TCMDC-140161] | -10.57
36 | COc1ccc(-c2cnc(N)c(-c3nc4ccc(Br)cc4[nH]3)c2)cc1 [TCMDC-133074] | -6.966
37 | CCNCCCC(C)Nc1ccnc2cc(Cl)ccc12 (stereo not shown) [TCMDC-125876] | 27.58
38 | Clc1ccc(-c2[nH]c3ccccc3c2CN2CCC(N3CCCCC3)CC2)cc1 [TCMDC-141631] | 17.32
39 | CCOc1cc(Cc2cnc(N)nc2N)cc(Br)c1OC [TCMDC-137721] | -8.107
40 | COC(=O)c1cccc(CNCc2ccc(-c3cccc(-c4nc5cc(C(F)(F)F)ccc5[nH]4)c3)cc2)c1.O=C(O)C(F)(F)F [TCMDC-132947] | -37.36
41 | COc1ccc(NC(=O)C2c3ccccc3C(=O)N(C3CCCC3)C2c2cccs2)cc1 (stereo not shown) [TCMDC-125287] | 90.81
42 | CCN(CC)CCN(Cc1ccc(-c2ccc(C(F)(F)F)cc2)cc1)C(=O)Cn1nc(-c2ccc(C(F)(F)F)cc2)ccc1=O [TCMDC-141575] | 69.38
43 | CC(C)COc1ccc(Cl)cc1Cc1ccc(-c2nc3ccc(N4CCN(C)CC4)cc3[nH]2)o1 [TCMDC-136709] | 31.86
44 | Cc1ccnc(Nc2nc(-c3ccccn3)cs2)c1 [TCMDC-125769] | 115.7
45 | CCOC(=O)CCCOc1cc(Cc2cnc(N)nc2N)cc(OC)c1OC [TCMDC-137356] | 44.1
46 | CN1CCC(C(=O)Nc2cccc(-c3cccc(-c4nc5ccc(F)cc5[nH]4)c3)c2)CC1 [TCMDC-132181] | 91.35
47 | N#Cc1ccc(C(=O)Nc2cc(-c3cccc(O)c3)cc3[nH]ncc23)cc1 [TCMDC-134118] | 16.86
48 | C=CCc1ccc(C2CCN(CCCCNC(=O)c3ccc(NC(=O)c4ccc(Cl)cc4)cc3)CC2)cc1 [TCMDC-138355] | 87.45
49 | CN1C(C)(C)CC(NC(=O)c2ccc(-c3nc4cc(Cl)c(Cl)cc4[nH]3)cc2)CC1(C)C [TCMDC-139250] | 28.21
